# Experimental data from PubChem BioAssay AID2147 (National Center for Advancing Translational Sciences (NCATS), 2009).
# Screen size: about 230,000 compounds; about 3,600 (1.6%) were called active. Another 15% or so got no clear call; they are omitted. This excerpt belongs to a sample that is enriched for actives. A number with no mark means an inactive call. Calls follow the shape of the dose curve; as a rule, active = well fitted inhibition curve with a large enough effect (not every such curve was filed as active); inconclusive = small, poorly fitted or top-dose-only effect, or another doubt; inactive = no such curve, though single readings can be large or run the other way.
# Target: Lysine-specific demethylase 4E (Homo sapiens) (UniProt B2RXH2)
# Assay: qHTS Assay for Inhibitors of Human Jumonji Domain Containing 2E (JMJD2E)
# Conditions: JMJD2E catalytic domain, FDH-coupled NADH fluorescence (FDH is formaldehyde dehydrogenase); series mostly up to 57.1 µM; activity change, negative = inhibition: at the top concentration
# Text: Assay Provider: Structural Genomics Consortium [SGC] Screening Center PI: Austin, C.P. Screening Center: NIH Chemical Genomics Center [NCGC] The fine interplay among methylation states of several lysine residues on the tails of histone proteins is a major determinant of the transcriptional state of the associated DNA coding regions and is commonly referred to as the histone code. Histone lysine demethylases catalyze the removal of methyl groups from methylated lysine sidechains on histones H3 and H4, thus antagonizing the reactions catalyzed by histone lysine methyltransferases. […] In search for novel inhibitors of JMJD2E demethylase, a member of the largest set of histone demethylases belonging to the Fe(II) and 2-oxoglutarate oxygenase (2OG) superfamily, we performed a quantitative high-throughput screen (Inglese 2006) by using an assay which utilizes a trimethylated peptide substrate corresponding to a fragment of histone H3 (sequence ARKme3STGGK) with detection of the formaldehyde co-product in real time by a formaldehyde dehydrogenase (FDH) coupled reaction. FDH catalyzes oxidation of formaldehyde to formic acid with the concomitant reduction of the non-fluorescent beta-nicotinamide adenine dinucleotide hydrate (NAD+) cofactor to the fluorescent NADH co-product. References: Inglese, J., Auld, D., Jadhav, A., Johnson, R., Simeonov, A., Yasgar, A., Zheng, W. and Austin, C. Proc Natl Acad Sci USA 2006, 103, 11473-11478. N. R. Rose, S. S. Ng, J. Mecinovic, B. M. Lienard, S. H. Bello, Z. Sun, M. A. McDonough, U. Oppermann and C. J. Schofield, J Med Chem, 2008, 51, 7053-7056. Sakurai, M., Rose, N., Schultz, L., Quinn, A., Jadhav, A., Ng, S., Oppermann, U., Schofield, C.J. and Simeonov, A. Mol BioSystems 2009, in press. S. Michael, D. Auld, C. Klumpp, A. Jadhav, W. Zheng, N. Thorne, C. Austin, J. Inglese and A. Simeonov, Assay Drug Dev Technol, 2008, 6, 637-657.
# Reagents and Controls: Ferrous ammonium sulfate, (+)-sodium L-ascorbate, beta-nicotinamide adenine dinucleotide hydrate (NAD+), Tween-20, formaldehyde dehydrogenase from P. putida (FDH), and disodium 2-oxoglutarate were from Sigma (St. Louis, MO). Black solid-bottom 384-well or 1,536-well assay plates were from Greiner Bio-One (Monroe, NC). Enzyme was supplied by Prof. Udo Oppermann, SGC-Oxford. The catalytic domain of human JMJD2E (residues 1-337) was produced as an N-terminally His6-tagged protein in E. coli, and purified by Ni-affinity chromatography and size-exclusion chromatography, and stored in HEPES 50 mM/ NaCl 500 mM pH 7.5, as reported in Rose 2008. The trimethylated histone peptide substrate ARK(me3)STGGK was synthesized and HPLC-purified by the Tufts University Core Facility (Boston, MA). Substrate solution (Sakurai 2009) contained 50 uM ARK(me3)STGGK, 0.00025 U/uL FDH, 50 uM 2-oxoglutarate, 250 uM NAD+, 1 mM ascorbate, and 10 uM ferrous ammonium sulfate. Controls and plate map: Buffer (150 mM HEPES pH 7.5 containing 0.01% Tween-20) in columns 3 and 4 as negative control (no enzyme) and 100 nM JMJD2E final concentration in columns 1,2, and 5-48. Assay Steps: Enzyme and buffer solutions (3 uL) were dispensed into a 1,536-well Greiner black solid-bottom assay plate. The library compounds (23 nL) were transferred using a Kalypsys pintool equipped with 1,536-pin array. The plate was incubated at room temperature (15 min), and then a 1 uL aliquot of substrate solution was added to initiate the reaction. The plate was transferred to ViewLux imager where an initial reading using standard UV optics (Ex 340 nm, Em 450 nm) was obtained. The plate was then removed from the reader, incubated for 30 minutes at room temperature, and returned to the reader for a second fluorescence reading. A fully automated robotic screening system (Kalypsys Inc, San diego, CA) was used to perform the above steps as described previously (Michael 2008). […]
# Also: nearly all actives have a fitted effect of over 50% in size.
# 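For activity change, negative = inhibition in this document: 0% = wells with enzyme and -100% = buffer wells without enzyme.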
# Potency is read from the fitted curve at half-maximal effect.
# Chain of Lysine-specific demethylase 4E (Homo sapiens) (B2RXH2 1-337 limits assumed): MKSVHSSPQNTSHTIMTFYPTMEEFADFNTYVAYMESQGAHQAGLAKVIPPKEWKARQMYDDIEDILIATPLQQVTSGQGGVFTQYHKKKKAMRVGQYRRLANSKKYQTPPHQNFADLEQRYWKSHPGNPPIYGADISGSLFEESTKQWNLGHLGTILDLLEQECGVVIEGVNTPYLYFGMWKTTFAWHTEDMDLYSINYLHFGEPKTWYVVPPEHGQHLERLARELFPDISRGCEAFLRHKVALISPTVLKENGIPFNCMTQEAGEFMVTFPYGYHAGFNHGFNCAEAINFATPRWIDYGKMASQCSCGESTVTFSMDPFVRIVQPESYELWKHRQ
SMILES,"activity change, negative = inhibition",Potency
C[N+]12CN3CN(CN(C3)C1)C2,37.3%,
CC1=C2C(=O)C3C(CC=C4CC(OC5OC(O)C(O)C(O)C5CO)CCC43C)C2CCC12OC1CC(C)CNC1C2C (stereo not given),-0.741%,
CNC(=O)O/N=C(\N)Cc1csc2ccc(Cl)cc12,-5.49%,
C[C@H]1CC[C@@]2(NC1)O[C@@H]1C[C@H]3[C@@H]4CC=C5C[C@@H](O)CC[C@]5(C)[C@@H]4CC[C@]3(C)[C@@H]1[C@@H]2C,10.5% [at 25.5 µM],
Cc1cccc(N2C(=O)NC(=O)/C(=C\c3cnn(-c4ccccc4)c3)C2=O)c1,-6.79%,
CC(=O)c1c(O)c(C)c(O)c(Cc2c(O)c3c(c(C(=O)/C=C\c4ccccc4)c2O)OC(C)(C)C=C3)c1O,,20 µM (active)
C[C@]12CC[C@@H]3C(=CCc4cc(O)ccc43)[C@@H]1CCC2=O,-28.2% [at 25.5 µM],
CC[C@H]1CN2CCc3cc(OC)c(OC)cc3[C@@H]2C[C@@H]1C[C@H]1NCCc2cc(OC)c(OC)cc21,-0.966%,
CC1CCCCN1Cc1cccnc1 (stereo not given),,20 µM (active)
O=c1oc2ccccc2c(O)c1C(c1ccccc1O)c1c(O)c2ccccc2oc1=O,1.84%,
COc1cccc(N2C(=O)NC(=O)/C(=C\c3ccc([N+](=O)[O-])s3)C2=O)c1,,17.8 µM (active)
O=C(OCC1O[C@@H](OC(=O)c2cc(O)c(O)c(O)c2)[C@@H](OC(=O)c2cc(O)c(O)c(O)c2)[C@@H](OC(=O)c2cc(O)c(O)c(O)c2)[C@@H]1OC(=O)c1cc(O)c(O)c(O)c1)c1cc(O)c(O)c(O)c1 (stereo not given in full),,3.16 µM (active)
C/C(=C\C=C/[C@@H](C)C(=O)O)[C@H]1CN[C@H](C(=O)O)[C@@H]1CC(=O)O,,12.6 µM (active)
Cc1ccccc1N1C(=O)NC(=O)/C(=C\c2cc(C)n(C)c2C)C1=O,0.783%,
Cc1cccc(OP(=O)(Oc2cccc(C)c2)OC(c2ccccc2)C(F)(F)F)c1 (stereo not given),0.176%,
CC1=C(C(=O)Nc2ccccc2)S(=O)(=O)CCO1,1.07%,
COc1ccc(C(=O)CC2C(=O)N(C)C(=O)N(C)C2=O)cc1,6.67%,
COc1ccccc1N1CCN(C(CNC(=O)Oc2ccccc2)c2cccnc2)CC1 (stereo not given),-7.04%,

SMILES,"activity change, negative = inhibition",Potency
CNCC[C@H](Oc1ccc(C(F)(F)F)cc1)c1ccccc1,,inactive
CN(C)C1C(=O)C(C(N)=O)=C(O)[C@@]2(O)C(=O)C3=C(O)c4c(O)cccc4[C@@](C)(O)C3C[C@@H]12 (stereo not given in full),,10 µM (active)
O=C(COC(=O)c1ccccc1)Nc1ccc(Cl)cc1C(=O)c1ccccc1,-4.54%,
COc1cccc(CN2CCCC(C(=O)c3ccccc3SC)C2)c1O (stereo not given),-3.71%,
O=C(Cn1c(=O)n(CC2CS2)c2ccccc21)N1CCCCC1 (stereo not given),14.5%,
Fc1ccc(C2N3CCCN23)cc1 (stereo not given),0.294%,
CN(C)CC1CCCCC1OC(=O)c1ccc(Cl)c(Cl)c1 (stereo not given),8.43%,
COC1=C[C@]23CCCN2CCc2cc4c(cc2[C@@H]3[C@@H]1O)OCO4,-14.3%,
CC/C(=N\NC(=O)c1ccccc1O)c1c(O)n(Cc2ccccc2)c(=O)[nH]c1=O,,25.1 µM (active)
CCC(=NCCc1ccccc1)c1c(O)n(C2CCCCC2)c(=O)[nH]c1=O,-3.74%,
CNC(C)[C@@H](O)c1ccccc1 (stereo not given in full),-1.97%,
O=c1[nH]c(=O)n(Cc2ccccc2)c(O)c1/C=N/Nc1c(F)c(F)c(F)c(F)c1F,-5.77%,
c1cncc(CNC2=NCCC2)c1,8.62%,
Cc1ccc(N2C(=O)NC(=O)C(CCc3ccncc3)(Cc3cccc(Cl)c3Cl)C2=O)cc1 (stereo not given),-0.357%,
N#Cc1c(Cl)c(Cl)c(Cl)c(C#N)c1Cl,0.206%,
CCOC(=O)C1SC2(C(F)(F)C(F)F)CC1(O)c1c(c(OC)c3occc3c1OC)O2 (stereo not given),4.78%,
CCCCC/C=C\C/C=C\C/C=C\C=C\[C@H](CCCC(=O)O)OO,1.94%,
